Source: the supplement of paper PMC11417369
± gives the standard deviation of the averaged measurements. In all, about 25,000 sequences were measured (“ln(normalized median fluorescence intensity)”: median about 8.6, highest 2% from about 10 on). The sample as a whole holds a higher share of the highest values than the screen did.

Tested on: PfAP2-EXP AP2 domain (GST-tagged)
Assay: gcPBM binding intensity (ln(normalized median fluorescence intensity)); higher = stronger DNA binding
In short: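 DNA-binding domains from P. falciparum, fused to GST and produced in E. coli, were put on an Agilent 4 × 180k double-stranded probe array for 1 h in 1× PBS holding 1% milk, 0.2 mg/ml BSA, 0.5% salmon testes DNA and 0.03% Triton X-100. Probes were primer-extended, 36 bp long and drawn from intergenic genomic regions, with negative controls included. After Alexa488 anti-GST antibody detection and a 488 nm scan, binding intensity was set as the highest Masliner-normalised natural-log median intensity across replicate spots of either probe orientation.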

Row | Sequence | gcPBM binding intensity (ln)
1 | GCTTAGTTATATAACTGTACTATTTTTATTTATATG [XGTACX_site884] | 9.16 ± 0.83
2 | AACTATAATTAAAGGATGCACTTGAAGGCATTTCAA [GTGCAC_site9689] | 8.34 ± 0.35
3 | ATCCATCTTTTAATTTGTACTTATTCTTTTTTCTTT [XGTACX_site5299] | 9 ± 0.67
4 | AAAAAATATATATGCACACACAAAAAAACAAATTAA [CACACA_site1278] | 8.78 ± 0.38
5 | CTGTATAAAACCAATGCATGTAAATATATTAATATA [TGCATGCA_site511] | 9.1 ± 0.42
6 | TTATATTATTTTTATACATGCATTTCTATATATTTT [TGCATGCA_site164] | 9.2 ± 0.3
7 | ACAAGAACAGAACGTACACACACATATATATATATA [CACACA_site9143] | 9.97 ± 0.39
8 | TATATTTATTTATACACATGCATATTTTAAGGGCTC [TGCATGCA_site885] | 8.72 ± 0.4
9 | TTTTTTTTTTTTGTCACACATATGGAATATATCTAT [CACACA_site5899] | 8.54 ± 0.54
10 | AACAGACATAGACACACACACATATATTTATTTATA [CACACA_site7571] | 8.64 ± 0.4
11 | ATTTAGAAATATATTTGTACATATATATATATATAT [XGTACX_site7129] | 10.2 ± 0.35
12 | CAAAATTAATAAGTCACACACACATATATAATATAT [CACACA_site798] | 8.73 ± 0.45
13 | CCTACAATTCGTAATACACACACATATATATATATA [CACACA_site9251] | 10.2 ± 0.16
14 | TATATATATACATACATACACACATATATATATATA [CACACA_site4109] | 10.1 ± 0.67
15 | ATATAAATATAGTGTGCACACACATAATATATATAT [CACACA_site8713] | 9.38 ± 0.057
16 | TAAAAAATTTTATATTCACACACATATATATATATA [CACACA_site8109] | 10.1 ± 0.31
17 | ACTTTACAATATATATGTACATATTAATAAACATAT [XGTACX_site3689] | 8.74 ± 0.42
18 | TCTTTATATATATATATATGTGTGAATGTTAAGTAT [XGTACX_negctrl_site135] | 8.74 ± 0.33
19 | TTTATTCTCAAACACACACACATATATATATATATA [CACACA_site2895] | 10.2 ± 0.51
20 | GTAAGTTGTGCATTCACACACATATATATATATATA [CACACA_site3303] | 10.2 ± 0.28
21 | AAATATACATACATATGTACATATATATATATATAT [XGTACX_site8202] | 10.1 ± 0.45
22 | AAGAAAAGCAAACAAGTGCATAATAACAAAAAAAAT [GTGCAC_site9725] | 9.13 ± 0.46
23 | ATATATTTAATATTCACACATAATTATTTTTACTCT [CACACA_site5438] | 8.59 ± 0.38

Row | Sequence | gcPBM binding intensity (ln)
24 | AATTATTTACCCTATACACACAAAACACGCTAAAAA [CACACA_site1211] | 8.79 ± 0.43
25 | AATATGTCTATATTTTTTATATGGAAATATTATAAA [GTGCAC_negctrl_site700] | 7.92 ± 0.39
26 | ATTATTAAAAAGATGTAAATAAATGAATATATGCTT [CACACA_negctrl_site539] | 8.47 ± 0.39
27 | TTTAAATAAAATATTACACACTTAGAAAAATATATA [CACACA_site3663] | 8.38 ± 0.28
28 | ATAAGAAGGAACATAAATATATCATAAAAAAAAAAA [GTGCAC_negctrl_site169] | 8.56 ± 0.35
29 | TAATGAAAAAATAAAAGAATAAATAAATAAATAAAT [TGCATGCA_negctrl_site130] | 8.77 ± 0.3
30 | AATCCACAAAGACACACACACACATATATATATATA [CACACA_site1269] | 10.2 ± 0.35
31 | AAAAAAAAAAAAAAATGTACATATATATAAATATAT [XGTACX_site6768] | 8.34 ± 0.4
32 | AAATTAAATGTAAGCACACATAAATTATACGCATAT [CACACA_site3335] | 8.6 ± 0.38
33 | TATATACATATATATACACACATATATATATTTTAT [CACACA_site3788] | 8.26 ± 0.4
34 | ATATAAGTACGGCATGCATGCACATTTTTTTATTCC [TGCATGCA_site101] | 10.3 ± 0.23
35 | AATAAATAAGCAACATGTACATACAAATATATACAT [XGTACX_site8529] | 8.48 ± 0.35
36 | ACACAAGCACACAAATGTACATATATATATATATAT [XGTACX_site5146] | 10.2 ± 0.13
37 | TATTGTATCCTTAATGCATGCACCAAATAAAAAAAG [TGCATGCA_site541] | 10.21 ± 0.064
38 | ATGTGTGTATACATCAATTATATATATATTATGTAT [GTGCAC_negctrl_site720] | 8.6 ± 0.33
39 | GACCATGTTAACAAAGCATGCATCTCTATATGTTTA [TGCATGCA_site358] | 8.87 ± 0.49
40 | TCTTTTTCTTCTTATGTGCACATCAATTATGCTTCT | 9.33 ± 0.35
41 | AAAACATACATATATACACACATATATATATATATA [CACACA_site1852] | 10.2 ± 0.23
42 | AGTTTTTATTAAAACAAAATTTAATTATAACGTTGA [XGTACX_negctrl_site298] | 8.08 ± 0.3
43 | TAATATTGACTATATACACACATATAAATATAAATA [CACACA_site6414] | 8.4 ± 0.33
44 | AATATATCATAATGATGTACAAGTAAAACCGTTACA [XGTACX_site4280] | 8.74 ± 0.52
45 | AAAAAAAAGAAACACACACACATACACATAAATATA [CACACA_site3807] | 8.79 ± 0.47
46 | TAGTAATATGTATCCATACACACATACATTTTATTT [CACACA_site873] | 8.52 ± 0.41

Row | Sequence | gcPBM binding intensity (ln)
47 | ACATATATATAAAGGTGTACACATATATATATATAT [XGTACX_site4779] | 10.2 ± 0.71
48 | ATTCGTCACATTTTTTGATATATATATATATATATA [CACACA_negctrl_site1785] | 10.4 ± 0.4
49 | AAAAAAATTAAACACACACACACATATATATATATA [CACACA_site4718] | 10.1 ± 0.25
50 | GTTATACATTTGAAAAGTACTCATGATTTTTTTTTT [XGTACX_site8177] | 8.75 ± 0.45
51 | TTTTAAATAATTCGTAATTATAATTATGGAAAAAAG [CACACA_negctrl_site152] | 8.43 ± 0.48
52 | TTTATTATTATATTATTTTAATTTTTCTTTAGTACA [GTGCAC_negctrl_site392] | 8.29 ± 0.32
53 | TGTATATTTGTTGTTACACACATATATTTTTTTTTT [CACACA_site128] | 8.53 ± 0.3
54 | TAATTTTTTTTTTTTTTTTTTTTTTTTTTTTTCCTT [CACACA_negctrl_site1095] | 7.8 ± 0.61
55 | ATTTAAAAAAGAAAGGTGCATTTCAATAATGTAAAA [GTGCAC_site9585] | 8.62 ± 0.15
56 | TATTTAAGAATATGAAGTACATATATTATTTAAAAA [XGTACX_site7897] | 8.15 ± 0.29
57 | ATATATATATATATATGTACATAATGCATATAATAT [XGTACX_site6142] | 10.2 ± 0.56
58 | ATTATTATATAGTGTGCATGCAATATTAATAAAACC [TGCATGCA_site245] | 10.3 ± 0.4
59 | AAAAAAAAATTATTCACACATATATATATATATATA [CACACA_site5579] | 10.2 ± 0.33
60 | ATATATATATATATATGTACTTAAAAAATATATACA [XGTACX_site8952] | 10.2 ± 0.53
61 | TTGTGTTCTTATTTTTACACCGAAAAATATTAAAAG [CACACA_negctrl_site535] | 8.55 ± 0.29
62 | GTATGTATGTATATATGTACACATTATTATTTAATG [XGTACX_site5802] | 8.78 ± 0.11
63 | ATATATTTATATTTGTGTACATATTTATTATATTTA [XGTACX_site404] | 8.46 ± 0.28
64 | ATATATATATATATATGTACATATATATACATATAT [XGTACX_site6987] | 10.1 ± 0.43
65 | ATAATATAAATATGCACACAAATTATTACCCAAAAA [CACACA_site2524] | 8.56 ± 0.2
66 | AAAAATAAAAAAAGCACACACATATATATATATATA [CACACA_site1885] | 10.2 ± 0.28
67 | TTATTCATACAATATCGTACATATATATATATATAT [XGTACX_site1185] | 10.2 ± 0.33
68 | ATATATATATATATATGTACATATTATTAATAATAT [XGTACX_site6667] | 10.2 ± 0.35
69 | AGTATACATATATATACACACACATATATATATATA [CACACA_site7883] | 9.98 ± 0.62

Row | Sequence | gcPBM binding intensity (ln)
70 | ATATAAAAAAAATTTAGTACATATATATATATATAT [XGTACX_site8635] | 10.2 ± 0.48
71 | ATTTCCTTGAATGTTGCATGCTGTATTTTAATTAAA [TGCATGCA_site280] | 9.88 ± 0.43
72 | AGAAAAGAGAGAAAAACATGCACATGATATTATAAA [TGCATGCA_site120] | 8.62 ± 0.53
73 | AATACATTTATGAGCTGTACACATTTATTTGAGCTA [XGTACX_site7695] | 8.51 ± 0.27
74 | AATAAAAAACATGAAAGTACTTTAAAAAAGGTAATA [XGTACX_site1897] | 8.9 ± 0.45
75 | TAAGGAAAAAGAAAAAGTACATTATATAATAAATAG [XGTACX_site3282] | 8.71 ± 0.46
76 | ATATATATATATATGTGTACATATGTATATATATCT [XGTACX_site2930] | 10.1 ± 0.4
77 | AAAAAAAAAAATATCACACACACATAAATATAAACA [CACACA_site7138] | 8.6 ± 0.61
78 | ACAAAAAAAAAGGAAACACACAAAAAAAAAAAATAA [CACACA_site3523] | 8.44 ± 0.59
79 | CATTTAAAATTTGTTTGTACATATATATATATATAT [XGTACX_site6729] | 10.2 ± 0.26
80 | TTTTTTTTGTATTAATGTACATATAACTTTTTTTTT [XGTACX_site7903] | 8.48 ± 0.47
81 | AACATAACAAAAAAAAAAAAAAATATATATATATAT [TGCATGCA_negctrl_site370] | 10.2 ± 0.41
82 | TGTTAATTTCATTTTCTACACACCTATCCTTTTTTT [CACACA_site8157] | 8.88 ± 0.47
83 | ATATATATATATATATGTACGTATTCATAAACAACA [XGTACX_site4282] | 10.2 ± 0.6
84 | ATATATATATATATATGTACACATATATGTGTTTGT [XGTACX_site62] | 10.1 ± 0.26
85 | TATAAAATATAATTAGCACACATATATAAAATATAT [CACACA_site9355] | 8.21 ± 0.34
86 | ATACAATAATATAAATGTACAAATTATATCTTCATT [XGTACX_site8994] | 8.37 ± 0.33
87 | AATATTATAAATGTCACACATATATTCAAATATATA [CACACA_site4736] | 8.29 ± 0.38
88 | TCTTTTAAACAGTACACACACACATCTATATTTATA [CACACA_site6559] | 8.755 ± 0.078
89 | ATTACAAATATAATATGTACTTAAATATAATTAAAA [XGTACX_site7038] | 8.17 ± 0.34
